Source: PubChem (National Center for Advancing Translational Sciences (NCATS))
NPSR antagonist = neuropeptide S receptor (human) antagonism, cAMP; CHO-NPSR cells, cAMP TR-FRET, antagonist mode; Q6W5P4; 1% of 220,000 active; Potency, µM (top dose mostly 38.3 µM), without a hit: at the top dose activity change, negative = inhibition, usual class: inhibitors; note: nearly all actives have a fitted effect of over 50% in size
Target sequence (Q6W5P4 whole entry, looked up): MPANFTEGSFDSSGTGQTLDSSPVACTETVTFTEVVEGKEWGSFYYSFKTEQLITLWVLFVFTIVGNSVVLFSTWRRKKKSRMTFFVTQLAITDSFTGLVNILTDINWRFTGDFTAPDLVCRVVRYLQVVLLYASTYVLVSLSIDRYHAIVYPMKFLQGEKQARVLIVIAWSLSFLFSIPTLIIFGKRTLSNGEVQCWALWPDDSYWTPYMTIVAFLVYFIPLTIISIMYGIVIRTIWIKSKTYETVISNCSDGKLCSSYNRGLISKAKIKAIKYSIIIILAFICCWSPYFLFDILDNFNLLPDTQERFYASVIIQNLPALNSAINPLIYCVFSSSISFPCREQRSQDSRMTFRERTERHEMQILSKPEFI
ERK EGF block = EGF-driven ERK pathway inhibition; HEK293-V1b, EGF-stimulated phospho-ERK AlphaScreen; 0.41% of 130,000 active; AID 1454; Potency, µM (highest dose often 11.5 µM), without a hit: at the highest dose activity change, negative = inhibition, actives largely listed as inhibitors;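 note: plate controls were stimulated vehicle wells for no effect and unstimulated vehicle basal for full effect; nearly all actives have a fitted effect of over 55% in size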
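In this qHTS, HEK293 cells with stable type-1 vasopressin (V1b) receptor were exposed to compound at 37C for 30 min, stimulated 5 min with EGF at 25 nM, lysed, and probed for phospho-ERK by AlphaScreen.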
* hit, by the source's call; ? = inconclusive; · = no result given; [ ] = remark or other dose. Shown is part of a subset that was picked to be rich in hits. Calls come from the whole dose curve; as a rule, active = well fitted curve in the direction sought with a large enough effect; inconclusive = small, poorly fitted or top-dose-only effect, or another doubt; inactive = no such curve, though single readings can be large; an effect the other way counts as inactive or inconclusive. Unless noted, % is set by controls: 0 for no effect and ±100 for the full control effect; potency is the fitted concentration of half-maximal effect.

SMILES	NPSR antagonist	ERK EGF block
COc1c(-c2coc3cc4c(cc3c2=O)CC(OC(C)=O)C(C)(C)O4)ccc2c1C=CC(C)(C)O2 (stereo not drawn)	·	46.9%
Cc1ccccc1NC(=O)OCc1cccnc1Oc1ccc(Cl)cc1	?	-0.8%
CCO/N=C(\C)c1c(O)c2ccccc2n(C)c1=O	11.0%	0.1%
Cc1ccc2nc3c(cc2c1)CN(Cc1ccco1)C(=NCC1CCCO1)S3 (stereo not drawn)	-23.7%[46.1 µM]	·
CCOC(=O)c1c(NC(=O)COc2cccc3c2CCN(C)C3=O)sc2c1CCC2	-55.6%	4.6%
O=[N+]([O-])c1ccccc1/C=N\N1CCN(c2ccccc2)CC1	10.1%	22.4µM*
CS(=O)(=O)Nc1cccc(-c2nc(NCc3cccs3)c3ccccc3n2)c1	·	18.1%
CC(OC(=O)CNC(=O)C12CC3CC(CC(C3)C1)C2)C(=O)Nc1ccc(S(N)(=O)=O)cc1 (stereo not drawn)	-1.2%	-5.0%
O=C(O)c1ccc(NC2=C(Cl)C(=O)c3ccccc3C2=O)cc1	?	10µM*
COc1ccc2nc(C)c(C(=O)OCCN(C)C)cc2c1	3.1%[46.1 µM]	·
O=C(O)c1cccc2c1C(=O)c1ccccc1C2=O	6.4%	8.0%
O=S(Cc1ccc(Br)cc1)Cc1nnc(SCc2c(Cl)cccc2Cl)n1-c1ccccc1 (stereo not drawn)	10µM*	·
C=CCn1cc(/C=N/Nc2nc3ccccc3[nH]2)c2ccccc21	10µM*	2.8%
C=C(C)COc1ccc(-c2n[nH]c(C)c2-c2ccc(OC)c(OC)c2)c(O)c1	?	-8.6%[57.5 µM]
O=[N+]([O-])c1ccc(/C=N/Nc2nc(N3CCCCCC3)nc(N3CCCCCC3)n2)o1	6.31µM*	?
COc1ccc(-n2c(-c3ccc(Br)cc3)c[n+]3c2SC(C)C3)cc1 (stereo not drawn)	-5.5%	-0.8%
CC(=O)OC1CCC2(C)C(=CCC3C2CCC2(C)C3C[C@@H]3O[C@]32C(C)=O)C1 (stereo partly drawn)	·	-16.2%
Oc1[nH]c2ccccc2c1N=Nc1ccc(F)cc1	-1.9%	-1.1%
c1nc(N2CCN(Cc3ccc4c(c3)OCO4)CC2)c2[nH]cnc2n1	2.7%	4.9%
COc1ccc(Cl)cc1NC(=O)c1nc2nc(C)cc(C(F)F)n2n1	-6.7%[46.1 µM]	·
CCCCC1=CC2=C(c3ccco3)C(=O)C(C)(OC(=O)c3ccc(OC)cc3)C(=O)C2=CN1CC(C)C (stereo not drawn)	10µM*	-3.5%[57.5 µM]
O=C(Cn1cc(SCc2cccc(Cl)c2)c2ccccc21)N1CCOCC1	7.3%	4.4%
O=C1c2ccccc2C(=O)c2c(O)ccc(O)c21	·	-11.0%
COc1ccc2c(c1)[nH]c1c(N3CCN(Cc4ccc5c(c4)OCO5)CC3)ncnc12	12.6µM*	·
O=C1c2ccccc2C(=O)c2c(Nc3ccc(CCO)cc3)ccc(O)c21	?	14.1µM*
SMILES	NPSR antagonist	ERK EGF block
Cc1ccc(NN2C(=O)C=CC2=O)cc1	4.7%	-8.2%
COc1ccc(NC(=O)CCC2CCCCC2)cc1S(=O)(=O)N1CCCCC1	-6.0%[46.1 µM]	·
CS(=O)(=O)N1CCC2(CCCN(c3ncccn3)C2)CC1	·	-2.6%
Cc1ccc(N=N/C(=C\O)C(=O)c2ccncc2)cc1	10µM*	·
CCOC(=O)Cn1c(CN2CCN(C(c3ccccc3)c3ccccc3)CC2)nc2c1c(=O)n(C)c(=O)n2C	15.8µM*	·
Cc1scc(C(=O)N/N=C/c2ccc(Cl)s2)c1C	-24.9%	3.8%
CCn1c(O)c(N=NC(=S)NCC2CCCO2)c2ccccc21 (stereo not drawn)	7.94µM*	?
Cc1ccc(S(=O)(=O)Cc2ccccc2Cl)cc1	14.3%	-3.8%
Cc1c(/C=N/Nc2nc3ccccc3[nH]2)c2ccccc2n1C	?	4.2%[57.5 µM]
CC(=O)c1sc2nc(-c3cccs3)ccc2c1N	-3.3%[46.1 µM]	·
COc1ccc(C(=O)/C=C/Sc2nc3ccccc3o2)cc1	?	28.2µM*
CCOC(=O)N=Nc1c2ccccc2c2nc3no[nH]c3nc12	6.31µM*	?
O=C(Nc1cnn(C23CC4CC(CC(C4)C2)C3)c1)c1cnn2c(C(F)(F)F)cc(-c3ccco3)nc12	7.94µM*	·
Cc1ccc(NC2=C(NC(=O)c3ccccc3)C(=O)c3ccccc3C2=O)cc1Cl	-1.8%	15.8µM*
CCOC(=O)c1c(-c2cccc([N+](=O)[O-])c2)csc1NC(=O)C1CC1	-27.9%[46.1 µM]	·
CCOC(=O)c1c(-c2ccc(C)c(C)c2)csc1NC(=O)C1CC=CCC1C(=O)O (stereo not drawn)	10µM*	·
O=C(OC1C2CCC1C1CN(CCc3ccccc3)CC12)c1ccccc1 (stereo not drawn)	7.4%	-5.8%
CCCCC(=O)NCCc1c(Cc2ccccc2)[nH]c2ccccc12	·	11.9%
COc1ccc(C2Cc3ccccc3C(=O)O2)cc1 (stereo not drawn)	12.4%	-0.6%
COc1ccc(-c2nnc(SCC(=O)Nc3ncc(C)s3)n2-c2ccccc2)cc1OC	-9.5%[46.1 µM]	·
COC(=O)C1(C(=O)OC)C/C=C\Cc2ccccc2[C@@H]1C[N+](=O)[O-]	·	-2.1%
N=c1ccn2c(n1)OCC1C2O[C@@H](O)[C@H]1O (stereo partly drawn)	·	-0.5%
COc1ccc2c(c1)[nH]c1c(N3CCSCC3)ncnc12	?	28.2µM*
COC(=O)c1ccc(C(NC(=O)OCc2ccccc2)/C(=C/[C@@H](C)C(=O)Nc2ccc(OC)cc2)c2cccnc2)cc1 (stereo partly drawn)	·	-5.5%
CCN1/C(=C/c2cc[n+](CCCS(=O)(=O)[O-])c3ccccc23)Sc2ccccc21	-55.4%	-4.8%
SMILES	NPSR antagonist	ERK EGF block
COc1ccc(C2=NN(C(C#N)c3ccc(OC)cc3)C(c3ccccc3)C2)cc1 (stereo not drawn)	-25.8%	0.1%
C[N+]1(CC(=O)Nc2ccccc2Cl)CCN(C(=O)c2cccs2)CC1	6.4%[46.1 µM]	·
O=C(O)/C=C/c1ccc([N+](=O)[O-])o1	6.7%	8.1%
C=CCOc1cccc(C2C(C(=O)c3ccc(C)o3)=C(O)C(=O)N2c2nccs2)c1 (stereo not drawn)	5.01µM*	·
CCOC(=O)c1c(C)[nH]c(=S)c(C#N)c1-c1ccc(OC)cc1	-17.5%[46.1 µM]	·
Cc1cc(C)n(-c2nc(N(c3ccccc3)c3ccccc3)nc(-n3nc(C)cc3C)n2)n1	12.6µM*	?
COc1ccc(N2C(=O)c3ccccc3NC2c2ccc(OC)c(CSc3ccccn3)c2)cc1 (stereo not drawn)	12.6µM*	·
COc1ccc(C(=O)/C(=C/O)N=Nc2ccc(F)cc2)cc1	?	5.4%
CC(C)(C)NC(=O)CSC(=Nc1ccc(F)cc1)NC#N	-7.7%[46.1 µM]	·
Cc1ccc([N+](=O)[O-])cc1N=Nc1c(-c2ccc([N+](=O)[O-])cc2)[nH]n(C(N)=S)c1=O	10µM*	?
O=[N+]([O-])c1ccc(N=Nc2ccc(O)cc2O)cc1	10µM*	·
CCOC(OCC)P(=O)(O)CCCNCc1ccc(Cl)c(Cl)c1	·	-1.4%
CCCCCCCCCCCCCCCCCCNC(=O)OCC(COP(=O)([O-])OCC[n+]1ccsc1)OC (stereo not drawn)	0.2%[46.1 µM]	10.1%
NC(=S)n1[nH]c(-c2ccc([N+](=O)[O-])cc2)c(N=Nc2ccc(Cl)cc2)c1=O	-22.3%	?
CCCCC1=CC2=C(c3ccco3)C(=O)C(C)(OC(=O)c3ccc(OC)cc3)C(=O)C2=CN1Cc1ccc(OC)cc1 (stereo not drawn)	-53.7%	0.2%[57.5 µM]
O=C1NCN(c2ccccc2)C12CCN(CCCC(c1ccc(F)cc1)c1ccc(F)cc1)CC2	12.6µM*	?
Cc1cccc2cc3c(nc12)SC(=NCC1CCCO1)N(Cc1ccco1)C3 (stereo not drawn)	10µM*	·
O=C(COc1ccc(/C=N/NC(=O)c2cc3ccccc3o2)cc1Cl)Nc1ccccc1	3.98µM*	·
Cn1c(=O)c2c(nc(CN3CCN(C(c4ccccc4)c4ccccc4)CC3)n2CC(N)=O)n(C)c1=O	0.3%[46.1 µM]	·
CCN(Cc1ccncc1)C(=O)c1ccccc1NS(=O)(=O)c1ccc(Br)cc1	-32.8%	-1.3%[57.5 µM]
COc1ccccc1OCCNC(=O)Cc1ccc(Cl)c(Cl)c1	-3.4%	0.0%
O=C(COc1cccc(Cl)c1)Nc1ccc2c(c1)CCC2	3.5%	1.4%
